Measurements as given in PubChem BioAssay (NCATS).
Results filed as inconclusive are left out. The source made the active and inactive calls. The call rests on the fitted dose curve; in most records, active means well fitted curve in the direction sought with a large enough effect; inconclusive means small, poorly fitted or top-dose-only effect, or another doubt; inactive means no such curve, though single readings can be large; an effect the other way counts as inactive or inconclusive.

Columns and labels:
[1] = Cell Viability - LYMP2-017 (AID 972); details: LYMP2-017 lymphoblastoid cell viability; series mostly up to 92.2 µM; further: nearly all actives have a fitted effect of over 55% in size
Procedure, shortened: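 LYMP2-017 human lymphoblastoid cells (2500/well) settled 5 hr at 37 C, then exposed to compound 24 hr at 37 C in complete medium. Viability taken as intracellular ATP by CellTiter-Glo luminescence after 30 min at RT; AC50 from Hill fits.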

[2] = Cell Viability - LYMP2-019 (AID 973); details: LYMP2-019 lymphoblastoid cell line viability; series mostly up to 92.2 µM; further: nearly all actives have a fitted effect of over 55% in size
Procedure, shortened: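 Human lymphoblastoid LYMP2-019 cells (2500/well) preincubated 5 h at 37 C, then treated 24 h at 37 C in complete medium. Viability by CellTiter-Glo ATP luminescence after 30 min at room temperature; AC50 from Hill fits.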

[3] = Cell Viability - LYMP2-021 (AID 974); details: LYMP2-021 lymphoblastoid cells viability; series mostly up to 92.2 µM;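 further: compound exposure lasts 24 hours at 37 °C; nearly all actives have a fitted effect of over 55% in size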
Procedure, shortened: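 Human lymphoblastoid LYMP2-021 cells, 2500/well in complete medium, treated 24 hours at 37 C. Intracellular ATP by CellTiter-Glo luminescence (30 min, RT); AC50 from Hill fits of concentration-response.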

[4] = Cell Viability - LYMP2-023 (AID 975); details: LYMP2-023 lymphoblastoid cell viability; series mostly up to 92.2 µM;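 further: cellular ATP measured by luciferase luminescence as viability proxy; nearly all actives have a fitted effect of over 55% in size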
Procedure, shortened: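 LYMP2-023 human lymphoblastoid cells, 2500/well, preincubated 5 hr at 37 C, then compound-treated 24 hr at 37 C in complete medium. CellTiter-Glo luminescence (ATP) after 30 min at room temperature; AC50 from Hill-equation fits; tetraoctylammonium bromide positive control.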

[5] = Cell Viability - LYMP2-025 (AID 976); details: LYMP2-025 lymphoblastoid cell viability; series mostly up to 92.2 µM
Procedure, shortened: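 Human lymphoblastoid LYMP2-025 cells, 2500/well, exposed 24 h at 37 C in complete medium in 1536-well qHTS. Viability as cellular ATP by CellTiter-Glo luminescence; AC50 from Hill fits of concentration-response data.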

[6] = Cell Viability - LYMP2-002 (AID 977); details: LYMP2-002 lymphoblastoid cell viability, qHTS; series mostly up to 92.2 µM
Procedure, shortened: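 Human lymphoblastoid LYMP2-002 cells, 2500 per well, exposed to compounds for 24 h at 37 C in complete medium; viability read as intracellular ATP by CellTiter-Glo luminescence, AC50 from Hill fits.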

[7] = Cell Viability - LYMP2-006 (AID 978); details: LYMP2-006 lymphoblastoid cell viability, qHTS; series mostly up to 92.2 µM; further: nearly all actives have a fitted effect of over 60% in size
Procedure, shortened: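 Potency values are Hill-fit AC50s for decreases in intracellular ATP (CellTiter-Glo luminescence). LYMP2-006 lymphoblastoid cells, 2500 per well, were exposed to compound in complete culture medium for 24 hr at 37 C.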

[8] = Cell Viability - LYMP2-007 (AID 979); details: LYMP2-007 lymphoblastoid cell viability; series mostly up to 92.2 µM;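 further: cells exposed to compound for 24 h before reading; nearly all actives have a fitted effect of over 60% in size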
Procedure, shortened: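 Human lymphoblastoid LYMP2-007 cells (2500/well) preincubated 5 h at 37 C, then treated 24 h at 37 C in complete medium. Viability by CellTiter-Glo ATP luminescence after 30 min at room temperature; AC50 from Hill fits.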

[9] = Cell Viability - LYMP2-008 (AID 980); details: LYMP2-008 lymphoblastoid cell viability, qHTS; series mostly up to 92.2 µM; further: nearly all actives have a fitted effect of over 60% in size
Procedure, shortened: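 LYMP2-008 lymphoblastoid cells (2500/well) plated 5 h, then treated 24 h at 37 C in complete medium. Viability read as intracellular ATP by CellTiter-Glo luminescence after 30 min at room temperature; AC50 from Hill fits.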

[10] = Cell Viability - LYMP2-010 (AID 981); details: LYMP2-010 lymphoblastoid cell viability, qHTS; series mostly up to 92.2 µM; further: nearly all actives have a fitted effect of over 55% in size
Procedure, shortened: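 Human lymphoblastoid LYMP2-010 cells (2500/well) treated 24 h at 37 C in complete medium; viability read as intracellular ATP by CellTiter-Glo luminescence. AC50 from Hill fits of concentration-response data; tetraoctylammonium bromide positive control.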

[11] = Cell Viability - LYMP2-012 (AID 982); details: LYMP2-012 lymphoblastoid cell viability qHTS; series mostly up to 92.2 µM
[12] = Cell Viability - LYMP2-014 (AID 983); details: LYMP2-014 lymphoblastoid cells, viability qHTS; series mostly up to 92.2 µM; further: nearly all actives have a fitted effect of over 50% in size
Procedure, shortened: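 LYMP2-014 human lymphoblastoid cells, 2500/well, treated 24 h at 37 C in complete medium; viability by CellTiter-Glo ATP luminescence after 30 min at room temperature. AC50 from Hill fits of qHTS concentration-response; tetraoctylammonium bromide positive control.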

[13] = Cell Viability - LYMP2-016 (AID 984); details: LYMP2-016 lymphoblastoid cell viability, qHTS; series mostly up to 92.2 µM; further: nearly all actives have a fitted effect of over 55% in size
Procedure, shortened: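 Cytotoxicity was scored by luminescent ATP content (CellTiter-Glo) after 24 h compound exposure at 37 C of a human lymphoblastoid line at 2500 cells/well. Concentration-response data were fitted to the Hill equation for AC50.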

[14] = Cell Viability - LYMP2-018 (AID 985); details: LYMP2-018 lymphoblastoid cells, viability (qHTS); series mostly up to 92.2 µM;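 further: compound exposure lasted 24 hr at 37 °C; nearly all actives have a fitted effect of over 50% in size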
Procedure, shortened: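 Human lymphoblastoid LYMP2-018 cells, 2500/well, settled 5 hr at 37 C then exposed to compound 24 hr at 37 C; intracellular ATP measured by CellTiter-Glo luminescence. AC50 from Hill-equation concentration-response fits.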

[15] = Cell Viability - LYMP2-020 (AID 986); details: series mostly up to 92.2 µM; further: nearly all actives have a fitted effect of over 55% in size
Procedure, shortened: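 Human lymphoblastoid LYMP2-020 cells (2500/well) preincubated 5 h at 37 C, then treated 24 h at 37 C. Viability measured as intracellular ATP by CellTiter-Glo luminescence after 30 min at room temperature; AC50 from Hill fits.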

[16] = Cell Viability - LYMP2-022 (AID 987); details: LYMP2-022 lymphoblastoid cell viability; series mostly up to 92.2 µM; further: nearly all actives have a fitted effect of over 55% in size
Procedure, shortened: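 LYMP2-022 lymphoblastoid cells (2500/well, complete medium) were treated with compounds for 24 hours at 37 C; intracellular ATP was then read by CellTiter-Glo luminescence after 30 min at room temperature. AC50 values were derived from Hill-equation fits.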

[17] = Cell Viability - LYMP2-024 (AID 988); details: LYMP2-024 lymphoblastoid cell viability; series mostly up to 92.2 µM; further: nearly all actives have a fitted effect of over 60% in size
Procedure, shortened: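 Human lymphoblastoid LYMP2-024 cells (2500/well) rested 5 hr, then treated with compound for 24 hr at 37 C in complete medium. Viability was measured as intracellular ATP by CellTiter-Glo luminescence. AC50 values came from Hill-equation fits.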

[18] = Cell Viability - LYMP2-026 (AID 989); details: LYMP2-026 lymphoblastoid cell viability, qHTS; series mostly up to 92.2 µM; further: nearly all actives have a fitted effect of over 50% in size
Procedure, shortened: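 Human lymphoblastoid LYMP2-026 cells, 2500/well, exposed to compound 24 h at 37 C in complete medium. Viability as intracellular ATP by CellTiter-Glo luminescence; AC50 from Hill fits of qHTS concentration-response.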

[19] = Cell Viability - LYMP1-002 - Assay at 40 hr (AID 994); details: LYMP1-002 lymphoblastoid cell viability; series mostly up to 92.2 µM; further: nearly all actives have a fitted effect of over 60% in size
Procedure, shortened: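 LYMP1-002 human lymphoblastoid cells (2500/well, complete medium) were treated with compounds for 40 hr at 37 C. Intracellular ATP was measured by CellTiter-Glo luminescence, and AC50 values came from Hill-equation fits of concentration-response data; tetraoctylammonium bromide was the positive control.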

[20] = target: ATP-dependent 6-phosphofructokinase (Trypanosoma brucei brucei) (UniProt O15648); experiment: qHTS Assay to Find Inhibitors of T. brucei phosphofructokinase: hit validation (AID 492961); details: T. brucei PFK, ADP-Glo luminescence; series mostly up to 51.4 µM
Procedure, shortened: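 Luminescence from ADP-Glo reports ADP generated as T. brucei PFK (1.25 nM) phosphorylates 0.5 mM fructose-6-phosphate using 0.1 mM ATP. Reactions ran 45 min at room temperature, pH 8.0.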

Measured: Potency

Chain of ATP-dependent 6-phosphofructokinase (Trypanosoma brucei brucei) (O15648 whole entry, looked up): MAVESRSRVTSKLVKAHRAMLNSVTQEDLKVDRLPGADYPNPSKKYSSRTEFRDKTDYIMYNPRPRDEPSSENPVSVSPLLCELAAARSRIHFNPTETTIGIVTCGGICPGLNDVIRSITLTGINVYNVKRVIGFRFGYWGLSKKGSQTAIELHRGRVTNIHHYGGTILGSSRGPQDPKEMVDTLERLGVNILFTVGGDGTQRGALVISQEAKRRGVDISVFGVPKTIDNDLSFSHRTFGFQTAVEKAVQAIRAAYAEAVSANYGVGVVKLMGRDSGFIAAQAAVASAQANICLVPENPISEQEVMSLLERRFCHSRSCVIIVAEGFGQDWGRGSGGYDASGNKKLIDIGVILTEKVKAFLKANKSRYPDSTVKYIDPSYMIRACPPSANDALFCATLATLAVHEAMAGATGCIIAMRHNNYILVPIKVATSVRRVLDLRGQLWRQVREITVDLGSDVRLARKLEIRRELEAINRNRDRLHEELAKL

CC12CCC(CC1=O)C2(C)C (stereo not given)
inactive: [1] | [2] | [3] | [4] | [5] | [6] | [7] | [8] | [9] | [10] | [11] | [12] | [13] | [14] | [15] | [16] | [17] | [18] | [19]

CC(C)CN(C[C@@H](O)[C@H](Cc1ccccc1)NC(=O)O[C@H]1CCOC1)S(=O)(=O)c1ccc(N)cc1
inactive: [20]

CC(C)CN(C[C@@H](OP(=O)(O)O)[C@H](Cc1ccccc1)NC(=O)O[C@@H]1CCOC1)S(=O)(=O)c1ccc(N)cc1
inactive: [20]

O=C(/C=C/c1ccc(O)c(O)c1)O[C@@H](C(=O)O)[C@@H](OC(=O)/C=C/c1ccc(O)c(O)c1)C(=O)O
inactive: [1] | [2] | [3] | [4] | [5] | [6] | [7] | [8] | [9] | [10] | [11] | [12] | [13] | [14] | [15] | [16] | [17] | [18] | [19]
